Among the data in PubChem BioAssay (EPA / NIEHS) are outcome and AC50 values, retold here.

Results filed as inconclusive are left out. Activity calls are given as the source filed them. The calls were made as follows: active = hit-call score of the fitted dose curve at least 0.9, where 1 is the maximum; inconclusive = response in the unintended direction; inactive = score below 0.9.

Chain of Estrogen receptor (Homo sapiens) (P03372 whole entry, looked up): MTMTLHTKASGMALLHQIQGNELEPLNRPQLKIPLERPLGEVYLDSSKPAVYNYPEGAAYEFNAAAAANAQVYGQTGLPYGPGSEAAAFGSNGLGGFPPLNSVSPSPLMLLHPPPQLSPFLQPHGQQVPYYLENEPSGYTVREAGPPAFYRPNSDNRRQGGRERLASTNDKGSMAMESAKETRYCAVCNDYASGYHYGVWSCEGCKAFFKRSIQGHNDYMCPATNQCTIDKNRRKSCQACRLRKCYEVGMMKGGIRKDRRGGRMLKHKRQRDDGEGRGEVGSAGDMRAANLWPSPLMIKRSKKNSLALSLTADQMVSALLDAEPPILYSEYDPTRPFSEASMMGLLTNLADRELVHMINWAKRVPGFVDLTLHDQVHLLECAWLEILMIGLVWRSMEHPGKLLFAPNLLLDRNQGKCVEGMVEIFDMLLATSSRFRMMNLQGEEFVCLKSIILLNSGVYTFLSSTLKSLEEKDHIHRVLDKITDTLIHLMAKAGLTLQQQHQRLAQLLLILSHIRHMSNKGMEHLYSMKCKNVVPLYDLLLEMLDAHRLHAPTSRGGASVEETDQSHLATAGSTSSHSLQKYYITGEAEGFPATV
Chain of Estrogen receptor (Homo sapiens) + Estrogen receptor beta (Homo sapiens) (P03372 whole entry, looked up, the tested form may be a part): as the sequence (P03372 whole entry, looked up) above
Chain of Estrogen receptor (Homo sapiens) + Estrogen receptor beta (Homo sapiens) (Q92731 whole entry, looked up, the tested form may be a part): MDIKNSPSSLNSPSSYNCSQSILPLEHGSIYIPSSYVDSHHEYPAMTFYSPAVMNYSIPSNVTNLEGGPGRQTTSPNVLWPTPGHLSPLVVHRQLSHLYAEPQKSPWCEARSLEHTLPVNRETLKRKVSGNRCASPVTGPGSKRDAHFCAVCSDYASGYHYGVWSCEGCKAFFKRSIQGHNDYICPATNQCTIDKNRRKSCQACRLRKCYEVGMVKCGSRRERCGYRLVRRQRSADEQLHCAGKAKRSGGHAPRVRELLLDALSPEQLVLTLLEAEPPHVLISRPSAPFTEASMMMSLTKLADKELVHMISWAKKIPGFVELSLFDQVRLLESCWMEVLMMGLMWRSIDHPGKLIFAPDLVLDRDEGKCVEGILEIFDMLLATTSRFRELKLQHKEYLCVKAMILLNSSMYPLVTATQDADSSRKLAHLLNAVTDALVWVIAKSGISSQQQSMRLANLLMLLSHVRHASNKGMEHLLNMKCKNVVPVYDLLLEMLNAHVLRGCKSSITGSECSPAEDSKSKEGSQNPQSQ

One assay has as its target Estrogen receptor (Homo sapiens) (UniProt P03372). Put plainly: NVS_NR_hER: NovaScreen (NVS) Nuclear Receptor Binding Assay for human Estrogen Receptor (ER) (AID 2283348). The gist of the method: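 Cell-free radioligand binding with protein extracted from MCF7 cells; scintillation counting 18 hours after dosing. Loss of signal versus DMSO baseline read as displacement; primary single-concentration screen at 25 uM in duplicate, actives retested in concentration series.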
Turning to `[Cl-].[Cl-].[Hg+2]`, the outcome was inactive.

On to `Clc1ccc(C(c2ccc(Cl)cc2)C(Cl)Cl)cc1`, for which the compound was called inactive.

On to `ClC1=C(Cl)[C@]2(Cl)[C@H]3[C@H]([C@@H]4C=C[C@H]3C4)[C@@]1(Cl)C2(Cl)Cl`, for which the result was inactive.

Consider `[O-][Cl+]O`, for which the call was inactive.

The next assay has the same target. Put plainly: OT_ER_ERaERa_1440: Odyssey Thera (OT) 24-hour HEK293T Protein-Complementation Assay for Estrogen Receptor-alpha/-alpha Homodimer (AID 2283349).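 Also: hits raise fluorescence above DMSO for agonists and antagonists alike.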 In short, it runs like this:
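Readout is the rise in mean fluorescence from reporter fragment complementation when ERα LBD (aa 310-547) units dimerize in HEK293T cells. Measured 24 h after dosing and analysed as increase over DMSO control.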
As to `N#CC(Br)Br`, the call was inactive.

With `Cc1ccc([N+](=O)[O-])cc1`, the result was inactive.

For `[Cl-].[Cl-].[Hg+2]`, the compound was classed as inactive.

With `Clc1ccc(C(c2ccc(Cl)cc2)C(Cl)Cl)cc1`, the compound was classed as inactive.

`Brc1ccc(Oc2ccccc2)cc1`: the result was inactive.

With `ClC1=C(Cl)[C@]2(Cl)[C@H]3[C@H]([C@@H]4C=C[C@H]3C4)[C@@]1(Cl)C2(Cl)Cl`, the compound was called inactive.

For the compound `OCCOCCO`, the compound was called inactive.

With `CO[C@@H]1[C@H](OC(=O)NC(=O)CCl)CC[C@]2(CO2)[C@H]1[C@@]1(C)O[C@@H]1CC=C(C)C`, the outcome was inactive.

With `COc1cc(C=O)cc2c1[C@H](COC(N)=O)[C@]1(OC(C)=O)ON2C[C@H]2[C@@H]1N2C(C)=O`, the call was inactive.

For the compound `O=[N+]([O-])C(Br)(CO)CO`, the outcome was inactive.

On to `Cn1cc(-c2ccccc2)c(=O)c(-c2cccc(C(F)(F)F)c2)c1`, for which the result was inactive.

On to `[O-][Cl+]O`, for which the compound was called inactive.

Consider `ClC1=C(Cl)C2(Cl)C3C(Cl)C=CC3C1(Cl)C2(Cl)Cl` (stereo not drawn), for which the compound was called inactive.

Take `OCCCBr`: the result was inactive.

As to `CNC(=O)Oc1cccc2c1OC(C)(C)C2`, the compound was classed as inactive.

As for `CCCCCOC(=O)c1ccccc1C(=O)OCCCCC`, the concentration at half-maximal activity (AC50) was 33.1 µM (active).

The next assay shares this target. In words: OT_ER_ERaERa_0480: Odyssey Thera (OT) 8-hour HEK293T Protein-Complementation Assay for Estrogen Receptor-alpha/-alpha Homodimer (AID 2283351).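 Also: rise in fluorescence from reassembled reporter fragments on ERα LBD homodimer in nucleus or whole cell.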 In short, it runs like this: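 Binding reporter in which dimerisation of ERα LBD (aa 310-547) fusions reconstitutes a fluorescent reporter in HEK293T cells. Compounds incubated 8 h; mean fluorescence intensity increase versus DMSO scored.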
Take `N#CC(Br)Br`: the outcome was inactive.

As for `Cc1ccc([N+](=O)[O-])cc1`, the result was inactive.

With `[Cl-].[Cl-].[Hg+2]`, the outcome was inactive.

With `Clc1ccc(C(c2ccc(Cl)cc2)C(Cl)Cl)cc1`, the outcome was inactive.

As for `Brc1ccc(Oc2ccccc2)cc1`, the compound was called inactive.

Take `ClC1=C(Cl)[C@]2(Cl)[C@H]3[C@H]([C@@H]4C=C[C@H]3C4)[C@@]1(Cl)C2(Cl)Cl`: the outcome was inactive.

On to `OCCOCCO`, for which the result was inactive.

On to `CO[C@@H]1[C@H](OC(=O)NC(=O)CCl)CC[C@]2(CO2)[C@H]1[C@@]1(C)O[C@@H]1CC=C(C)C`, for which the compound was classed as inactive.

`COc1cc(C=O)cc2c1[C@H](COC(N)=O)[C@]1(OC(C)=O)ON2C[C@H]2[C@@H]1N2C(C)=O`: the compound was called inactive.

Regarding `O=[N+]([O-])C(Br)(CO)CO`, the result was inactive.

On to `Cn1cc(-c2ccccc2)c(=O)c(-c2cccc(C(F)(F)F)c2)c1`, for which the call was inactive.

On to `[O-][Cl+]O`, for which the compound was classed as inactive.

In the case of `ClC1=C(Cl)C2(Cl)C3C(Cl)C=CC3C1(Cl)C2(Cl)Cl` (stereo not drawn), the outcome was inactive.

In the case of `OCCCBr`, the compound was called inactive.

For `CNC(=O)Oc1cccc2c1OC(C)(C)C2`, the compound was called inactive.

In the case of `CCCCCOC(=O)c1ccccc1C(=O)OCCCCC`, the AC50 was 56.2 µM (active).

The next assay deals with Estrogen receptor (Homo sapiens) + Estrogen receptor beta (Homo sapiens) (UniProt P03372+Q92731). In words: OT_ER_ERaERb_0480: Odyssey Thera (OT) 8-hour HEK293T Protein-Complementation Assay for Estrogen Receptor-alpha/-beta Heterodimer (AID 2283352). In short, it runs like this:
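Human HEK293T cells were treated for 8 hours and receptor heterodimerisation was detected through reconstitution of a fluorescent reporter split between ER-alpha and ER-beta ligand-binding domains. Activity was analysed as gain of signal against DMSO.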
As for `Cc1ccc([N+](=O)[O-])cc1`, the result was inactive.

For the compound `OCCOCCO`, the result was inactive.

With `[O-][Cl+]O`, the result was inactive.

Turning to `ClC1=C(Cl)C2(Cl)C3C(Cl)C=CC3C1(Cl)C2(Cl)Cl` (stereo not drawn), the outcome was inactive.

Take `OCCCBr`: the result was inactive.

On to `CNC(=O)Oc1cccc2c1OC(C)(C)C2`, for which the result was inactive.

For the compound `CCCCCOC(=O)c1ccccc1C(=O)OCCCCC`, the AC50 was 22.1 µM (active).

Usually AC50 stands for the concentration at which the activity in the assay is half-maximal.
